Measurements taken from PubChem BioAssay (NCI).
The panel holds about 83,000 compounds, 20% with a hit somewhere; the sample as a whole holds those more often.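 Results are percent growth after 48 hours of single-concentration exposure. 100 means growth as in untreated cells, lower positive values show inhibition; negative values down to -100 show cell death.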 A number with no mark means an inactive call. Active and inactive are the calls of the source. How the source made its calls: active means growth percent below 10; inactive means the rest.

Tests used:
Test in all cases: NCI-60 one-dose screen, 48 h (100 = growth as untreated, 0 = no growth, -100 = all killed)
Conditions in all cases: 10 µM unless noted
HCT-15 colon = system: HCT-15 colon
HT29 colon = system: HT29 colon
SNB-75 CNS = system: SNB-75 CNS
SNB-19 CNS = system: SNB-19 CNS
U251 CNS = system: U251 CNS
PC-3 prostate = system: PC-3 prostate
SK-MEL-5 melanoma = system: SK-MEL-5 melanoma
UACC-62 melanoma = system: UACC-62 melanoma
LOX IMVI melanoma = system: LOX IMVI melanoma
SK-MEL-28 melanoma = system: SK-MEL-28 melanoma
SK-MEL-2 melanoma = system: SK-MEL-2 melanoma
SN12C renal = system: SN12C renal
UO-31 renal = system: UO-31 renal
TK-10 renal = system: TK-10 renal
ACHN renal = system: ACHN renal
CAKI-1 renal = system: CAKI-1 renal
A498 renal = system: A498 renal
CCRF-CEM leukemia = system: CCRF-CEM leukemia
MOLT-4 leukemia = system: MOLT-4 leukemia

Structure (SMILES)	growth (HCT-15 colon)	growth (HT29 colon)	growth (SNB-75 CNS)	growth (SNB-19 CNS)	growth (U251 CNS)	growth (PC-3 prostate)	growth (SK-MEL-5 melanoma)	growth (UACC-62 melanoma)	growth (LOX IMVI melanoma)	growth (SK-MEL-28 melanoma)	growth (SK-MEL-2 melanoma)	growth (SN12C renal)	growth (UO-31 renal)	growth (TK-10 renal)	growth (ACHN renal)	growth (CAKI-1 renal)	growth (A498 renal)	growth (CCRF-CEM leukemia)	growth (MOLT-4 leukemia)
COc1ccc(/C=C/c2nc(N3CCOCC3)c3cc(F)c(F)cc3n2)cc1OC	36.3%	42.4%	54.8%	45.3%	41.5%	8.26% (active)	-18.1% (active)	41.1%	36.4%	52.4%	43.3%	33.4%	20.1%	28.8%	33.1%	28.1%	45.5%	35.8%	6.52% (active)
COc1ccc(/C=C2\C(=O)N(C(=O)c3csc(NC(C)=O)n3)N=C2C)cc1	103%	98.9%	86.5%	102%	101%	98.9%	107%	108%	96%	110%	94.8%	106%	81.9%	102%	107%	99%	121%	99%	86.9%
COc1cc(Cn2c(SCC(=O)Nc3ccc(Cl)cc3)nc3ccccc3c2=O)cc(OC)c1OC	72.8%	87.4%	27.1%	63.9%	75.4%	65.9%	49.8%	63.3%	56.1%	83.7%	81%	71.2%	17.7%	67.8%	18.9%	71.1%	41.4%	83.1%	46.4%
O=C(CCCn1c2c(sc3ccccc32)c(=O)n2nnc(-c3ccccc3)c12)NCCc1cnc[nH]1	-62.8% (active)	-100% (active)	-55.1% (active)	27.3%	-83.2% (active)	-84.5% (active)	-67.1% (active)	-68.6% (active)	-49.8% (active)	-92% (active)	-90.3% (active)	1.75% (active)	-90.3% (active)	-89.4% (active)	-19.4% (active)	-84% (active)	27.2%	38.4%	79.4%
N#CC1=C(N)OC2=C(C(=O)CCC2)C1c1ccco1 (centres undefined)	104%	109%	95.7%	98.3%	99.3%	102%	101%	112%	96.4%	111%	97.8%	107%	79.3%	96.4%	104%	93%	112%	107%	97.9%
COc1ccc([N+](=O)[O-])c(/C=C/C(=O)c2ccccn2)c1	57.5%	58.8%	67.2%	97.6%	42.2%	82.1%	90%	94.7%	41%	100%	114%	81.2%	73.3%	126%	68.9%	71.7%	83.3%	49.6%	13.3%
COc1ccc(/C=C/c2nc(N3CCOCC3)c3nc(Cl)c(Cl)cc3n2)cc1OC	97.5%	97.4%	88.3%	102%	103%	102%	103%	101%	97.2%	109%	99.1%	98.3%	108%	104%	100%	93.7%	93.7%	99.3%	87.6%
CCCCNC(=O)NS(=O)(=O)c1ccc(N2N=C(c3ccc(C)cc3C)CC2c2ccc(OC)cc2)cc1 (centres undefined)	47%	88%	85.4%	81.2%	44.9%	50.1%	55.6%	60%	56.2%	44.8%	81.3%	75%	59.7%	88.7%	64%	70.8%	52.9%	54.3%	52.3%
CCCS(=O)(=O)c1nc(NC2CC2)cc(-c2ccc3c(ccn3C3CC(C)(C)NC(C)(C)C3)c2)n1	-71.4% (active)	-48% (active)	-16.2% (active)	38.9%	-65.5% (active)	17.4%	16.2%	-83.1% (active)	-91.5% (active)	-59.2% (active)	54.5%	-77.9% (active)	-66.1% (active)	-56% (active)	-90.3% (active)	85.1%	108%	-13.7% (active)	55.9%
CCC(=O)Oc1cc(/C=C/C(=O)O[C@H]2C[C@H]3CN4CCc5c([nH]c6cc(OC)ccc56)[C@@H]4C[C@@H]3[C@@H](C(=O)OC)[C@@H]2OC)ccc1OC	59.8%	-1.66% (active)	36.7%	87.2%	61.1%	65.1%	82.9%	82.9%	79.5%	88.8%	101%	55.9%	40.9%	75.2%	46.2%	45.6%	5.24% (active)	38.1%	50.8%
c1ccn2nnnc2c1	99.8%	98.9%	106%	106%	92.7%	97.6%	103%	105%	91.9%	106%	104%	92.7%	94.5%	96.4%	111%	97.9%	101%	99.7%	101%
CN(C)c1ccc(-c2ccc(-c3ccc(C(=N)N)cn3)o2)cc1	-46.6% (active)	-61.5% (active)	-85.6% (active)	12.7%	-91.1% (active)	7.95% (active)	-95.8% (active)	-97.9% (active)	-94.8% (active)	-79.6% (active)	-85.4% (active)	-85.2% (active)	-69.4% (active)	-64.7% (active)	-83.5% (active)	-72.5% (active)	-9.83% (active)	-2.2% (active)	-52.1% (active)
ClC1=C(Cl)C(Cl)=C(Cl)C1=Cc1ccc(Cl)cc1Cl	-56.5% (active)	10.1%	-45.6% (active)	-6.26% (active)	-75.1% (active)	-16.5% (active)	-88.1% (active)	-29% (active)	-95% (active)	-28.5% (active)	-2.84% (active)	-31.1% (active)	-81.8% (active)	-5.11% (active)	-75.7% (active)	-41.2% (active)	-89.6% (active)	3.34% (active)	4.59% (active)
CSc1nc(-c2cc3ccccc3o2)cc(-c2ccc(Cl)cc2)c1C#N	31.1%	-50.6% (active)	-36% (active)	55.1%	6.2% (active)	22.2%	55.3%	-17.1% (active)	16.8%	65.2%	23.8%	36.8%	-18.2% (active)	54.7%	-63% (active)	48%	81.9%	86.8%	94.5%
CCn1cc(C(=O)O)c(=O)c2cc(F)c(N3CCN(S(=O)(=O)c4ccc(OC)c(OC)c4)CC3)cc21	102%	102%	85.5%	96.2%	106%	90%	93.5%	95.2%	85.8%	102%	91.8%	101%	62.1%	100%	93%	99%	90.4%	99.7%	78.9%
N#Cc1ncc(-c2ccc(F)c(F)c2F)c(NC2CCCCCC2)n1	76.1%	95.6%	72.2%	78.6%	59.1%	75.7%	89.9%	71.2%	84.6%	94%	95.8%	78.2%	68.9%	91.5%	84.7%	79%	124%	33.4%	68.1%
